The text below walks through data of ChEMBL document CHEMBL1961873, “Compounds: GSK PKIS; Assays: Nanosyn kinase panel” (2012).

Each structure is given as a SMILES string.

The target in assay [1] is T1, Mitogen-activated protein kinase 12 (Homo sapiens) (UniProt P53778).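 Further: values are averaged p38gamma kinase inhibition readings, compounds tested at 1 µM.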
T1 sequence (whole entry): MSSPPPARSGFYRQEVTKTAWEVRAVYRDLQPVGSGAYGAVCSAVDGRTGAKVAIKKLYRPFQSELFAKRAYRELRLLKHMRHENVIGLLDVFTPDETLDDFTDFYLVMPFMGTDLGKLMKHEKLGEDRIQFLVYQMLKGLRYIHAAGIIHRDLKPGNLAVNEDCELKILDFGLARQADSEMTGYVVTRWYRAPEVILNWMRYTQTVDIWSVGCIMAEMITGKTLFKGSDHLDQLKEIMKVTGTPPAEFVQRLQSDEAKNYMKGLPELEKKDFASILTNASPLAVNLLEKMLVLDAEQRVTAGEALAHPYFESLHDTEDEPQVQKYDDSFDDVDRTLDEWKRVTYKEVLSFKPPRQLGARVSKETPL
The settings on record: at 1 µM.

Assay [2] concerns the target SRSF protein kinase 1 (Homo sapiens) (UniProt Q96SB4). The note with it: at 0.1 µM.
Assay [3] has the same target. The settings on record: at 1 µM.
The target of assay [4] is Phosphatidylinositol 4,5-bisphosphate 3-kinase catalytic subunit alpha isoform (Homo sapiens) (UniProt P42336). The settings on record: at 0.1 µM.
Assay [5] shares this target. The settings on record: at 1 µM.
Assay [6] concerns the target T2, Phosphatidylinositol 4,5-bisphosphate 3-kinase catalytic subunit delta isoform (Homo sapiens) (UniProt O00329).
T2 sequence (whole entry): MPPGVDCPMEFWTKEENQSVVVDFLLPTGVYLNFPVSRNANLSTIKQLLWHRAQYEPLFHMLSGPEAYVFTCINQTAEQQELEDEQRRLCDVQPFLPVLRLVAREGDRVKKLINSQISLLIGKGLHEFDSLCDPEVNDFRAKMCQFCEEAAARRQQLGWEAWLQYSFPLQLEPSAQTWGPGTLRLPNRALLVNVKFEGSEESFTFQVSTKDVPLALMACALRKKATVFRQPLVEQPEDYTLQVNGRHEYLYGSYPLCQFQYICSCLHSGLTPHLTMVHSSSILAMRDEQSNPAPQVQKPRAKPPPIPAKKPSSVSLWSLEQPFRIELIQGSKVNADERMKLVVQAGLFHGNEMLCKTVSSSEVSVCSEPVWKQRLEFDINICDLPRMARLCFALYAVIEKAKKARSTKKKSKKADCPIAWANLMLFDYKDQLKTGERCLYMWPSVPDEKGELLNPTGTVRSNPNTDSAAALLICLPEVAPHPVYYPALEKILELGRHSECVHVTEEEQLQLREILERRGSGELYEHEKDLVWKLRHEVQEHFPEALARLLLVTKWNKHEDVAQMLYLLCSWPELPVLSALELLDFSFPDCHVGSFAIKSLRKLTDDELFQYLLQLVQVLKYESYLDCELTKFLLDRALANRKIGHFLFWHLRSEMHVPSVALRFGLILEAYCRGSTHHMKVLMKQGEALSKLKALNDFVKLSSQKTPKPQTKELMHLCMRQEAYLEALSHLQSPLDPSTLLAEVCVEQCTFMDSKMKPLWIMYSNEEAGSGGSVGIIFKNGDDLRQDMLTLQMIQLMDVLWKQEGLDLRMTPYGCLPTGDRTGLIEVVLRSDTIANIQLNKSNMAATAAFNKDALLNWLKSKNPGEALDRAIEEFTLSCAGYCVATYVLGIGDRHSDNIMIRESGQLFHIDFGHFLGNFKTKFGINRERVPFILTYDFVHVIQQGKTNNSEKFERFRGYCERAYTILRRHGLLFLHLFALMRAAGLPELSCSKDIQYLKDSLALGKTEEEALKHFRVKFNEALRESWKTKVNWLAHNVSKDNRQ
The settings on record: at 0.1 µM.

The target in assay [7] is T2, Phosphatidylinositol 4,5-bisphosphate 3-kinase catalytic subunit delta isoform (Homo sapiens). The note with it: at 1 µM.
The target in assay [8] is Phosphatidylinositol 4-kinase beta (Homo sapiens) (UniProt Q9UBF8). The note with it: at 0.1 µM.
Assay [9] has the same target. The note with it: at 1 µM.
The target in assay [10] is Sphingosine kinase 1 (Homo sapiens) (UniProt Q9NYA1). The settings on record: at 0.1 µM.
Assay [11] has the same target. The settings on record: at 1 µM.
In assay [12] the target is T3, Sphingosine kinase 2 (Homo sapiens) (UniProt Q9NRA0).
T3 sequence (whole entry): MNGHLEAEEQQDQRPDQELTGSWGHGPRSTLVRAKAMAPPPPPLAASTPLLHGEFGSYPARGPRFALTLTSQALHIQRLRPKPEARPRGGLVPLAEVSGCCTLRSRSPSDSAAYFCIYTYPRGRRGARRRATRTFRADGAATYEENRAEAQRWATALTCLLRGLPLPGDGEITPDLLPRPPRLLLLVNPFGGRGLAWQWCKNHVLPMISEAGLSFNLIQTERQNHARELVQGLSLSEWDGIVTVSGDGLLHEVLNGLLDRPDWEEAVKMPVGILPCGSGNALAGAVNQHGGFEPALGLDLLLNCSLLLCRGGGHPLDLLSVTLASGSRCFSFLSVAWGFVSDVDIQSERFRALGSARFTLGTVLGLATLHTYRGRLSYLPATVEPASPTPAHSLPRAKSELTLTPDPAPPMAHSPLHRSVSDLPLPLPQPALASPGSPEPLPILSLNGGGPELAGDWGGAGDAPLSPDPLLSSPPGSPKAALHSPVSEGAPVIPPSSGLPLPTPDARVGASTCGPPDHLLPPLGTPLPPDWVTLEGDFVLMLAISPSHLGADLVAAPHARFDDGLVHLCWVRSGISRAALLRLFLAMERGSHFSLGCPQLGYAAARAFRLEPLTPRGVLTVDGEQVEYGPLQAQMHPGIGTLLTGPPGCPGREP
The settings on record: at 0.1 µM.

The target in assay [13] is T3, Sphingosine kinase 2 (Homo sapiens). The note with it: at 1 µM.
Assay [14] concerns the target Casein kinase II subunit alpha (Homo sapiens) (UniProt P68400). The settings on record: at 0.1 µM.
For assay [15] the target is unchanged. The note with it: at 1 µM.
Assay [16] deals with T4, Inhibitor of nuclear factor kappa-B kinase subunit alpha (Homo sapiens) (UniProt O15111).
T4 sequence (whole entry): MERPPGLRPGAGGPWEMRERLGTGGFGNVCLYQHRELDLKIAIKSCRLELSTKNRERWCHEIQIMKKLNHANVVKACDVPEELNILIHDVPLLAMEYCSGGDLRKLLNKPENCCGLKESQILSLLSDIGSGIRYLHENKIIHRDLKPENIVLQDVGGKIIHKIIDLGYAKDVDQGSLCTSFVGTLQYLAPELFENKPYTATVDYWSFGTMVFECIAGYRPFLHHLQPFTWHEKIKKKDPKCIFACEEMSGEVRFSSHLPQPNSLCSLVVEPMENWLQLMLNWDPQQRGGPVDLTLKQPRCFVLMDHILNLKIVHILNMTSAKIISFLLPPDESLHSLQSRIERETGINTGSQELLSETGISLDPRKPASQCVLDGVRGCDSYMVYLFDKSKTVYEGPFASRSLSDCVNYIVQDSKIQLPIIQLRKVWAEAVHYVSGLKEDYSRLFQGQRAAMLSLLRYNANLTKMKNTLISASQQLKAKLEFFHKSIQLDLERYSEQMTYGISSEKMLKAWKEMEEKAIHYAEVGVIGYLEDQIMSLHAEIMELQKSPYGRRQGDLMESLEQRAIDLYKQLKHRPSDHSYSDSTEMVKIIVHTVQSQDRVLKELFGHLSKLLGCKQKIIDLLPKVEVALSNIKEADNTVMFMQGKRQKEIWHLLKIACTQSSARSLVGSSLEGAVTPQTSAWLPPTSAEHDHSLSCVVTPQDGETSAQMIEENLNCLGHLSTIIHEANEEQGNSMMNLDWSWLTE
The note with it: at 0.1 µM.

For assay [17], the target named is T4, Inhibitor of nuclear factor kappa-B kinase subunit alpha (Homo sapiens). The settings on record: at 1 µM.
For assay [18], the target named is T5, Inhibitor of nuclear factor kappa-B kinase subunit beta (Homo sapiens) (UniProt O14920).
T5 sequence (whole entry): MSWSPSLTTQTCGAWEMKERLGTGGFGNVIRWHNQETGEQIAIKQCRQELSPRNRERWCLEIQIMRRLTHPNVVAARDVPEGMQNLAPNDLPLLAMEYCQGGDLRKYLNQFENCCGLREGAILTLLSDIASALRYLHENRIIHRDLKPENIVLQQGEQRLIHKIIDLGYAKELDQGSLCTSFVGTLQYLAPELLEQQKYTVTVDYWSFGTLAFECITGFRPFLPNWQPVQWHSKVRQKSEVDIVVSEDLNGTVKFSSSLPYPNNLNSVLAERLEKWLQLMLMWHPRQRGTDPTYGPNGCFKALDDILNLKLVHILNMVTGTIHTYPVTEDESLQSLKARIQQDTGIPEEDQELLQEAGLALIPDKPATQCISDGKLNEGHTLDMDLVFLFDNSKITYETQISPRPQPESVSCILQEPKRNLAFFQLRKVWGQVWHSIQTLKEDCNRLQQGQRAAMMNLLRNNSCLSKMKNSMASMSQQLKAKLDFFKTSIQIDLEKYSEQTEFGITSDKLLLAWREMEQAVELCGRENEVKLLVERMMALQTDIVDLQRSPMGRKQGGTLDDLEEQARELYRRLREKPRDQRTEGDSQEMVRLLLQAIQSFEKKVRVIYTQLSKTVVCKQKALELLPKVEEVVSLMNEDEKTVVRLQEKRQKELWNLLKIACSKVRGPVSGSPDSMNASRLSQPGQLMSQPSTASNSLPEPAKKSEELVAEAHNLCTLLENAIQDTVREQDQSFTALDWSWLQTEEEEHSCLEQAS
The settings on record: at 0.1 µM.

Assay [19] has as its target T5, Inhibitor of nuclear factor kappa-B kinase subunit beta (Homo sapiens). The settings on record: at 1 µM.
Assay [20] deals with T6, Inhibitor of nuclear factor kappa-B kinase subunit epsilon (Homo sapiens) (UniProt Q14164).
T6 sequence (whole entry): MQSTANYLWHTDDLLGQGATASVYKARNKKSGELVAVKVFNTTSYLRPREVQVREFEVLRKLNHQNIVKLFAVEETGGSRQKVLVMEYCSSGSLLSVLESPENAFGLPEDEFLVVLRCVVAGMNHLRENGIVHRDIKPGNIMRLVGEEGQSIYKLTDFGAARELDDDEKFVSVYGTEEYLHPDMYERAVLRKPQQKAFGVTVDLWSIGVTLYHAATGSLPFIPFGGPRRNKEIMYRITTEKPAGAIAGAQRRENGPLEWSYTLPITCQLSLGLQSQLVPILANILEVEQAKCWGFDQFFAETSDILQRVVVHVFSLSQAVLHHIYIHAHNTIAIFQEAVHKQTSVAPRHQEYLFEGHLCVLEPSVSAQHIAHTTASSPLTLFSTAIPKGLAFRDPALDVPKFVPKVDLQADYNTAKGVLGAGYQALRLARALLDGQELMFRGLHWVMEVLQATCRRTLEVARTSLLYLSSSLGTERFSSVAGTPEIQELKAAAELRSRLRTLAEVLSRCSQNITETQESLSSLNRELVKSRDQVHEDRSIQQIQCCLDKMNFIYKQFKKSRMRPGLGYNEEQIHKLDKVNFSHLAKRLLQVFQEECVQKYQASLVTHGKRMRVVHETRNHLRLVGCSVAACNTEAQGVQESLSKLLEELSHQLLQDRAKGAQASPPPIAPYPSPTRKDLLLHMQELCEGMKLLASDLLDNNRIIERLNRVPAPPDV
The note with it: at 0.1 µM.

Casein kinase II subunit alpha (Homo sapiens), sequence (P68400 whole entry, looked up): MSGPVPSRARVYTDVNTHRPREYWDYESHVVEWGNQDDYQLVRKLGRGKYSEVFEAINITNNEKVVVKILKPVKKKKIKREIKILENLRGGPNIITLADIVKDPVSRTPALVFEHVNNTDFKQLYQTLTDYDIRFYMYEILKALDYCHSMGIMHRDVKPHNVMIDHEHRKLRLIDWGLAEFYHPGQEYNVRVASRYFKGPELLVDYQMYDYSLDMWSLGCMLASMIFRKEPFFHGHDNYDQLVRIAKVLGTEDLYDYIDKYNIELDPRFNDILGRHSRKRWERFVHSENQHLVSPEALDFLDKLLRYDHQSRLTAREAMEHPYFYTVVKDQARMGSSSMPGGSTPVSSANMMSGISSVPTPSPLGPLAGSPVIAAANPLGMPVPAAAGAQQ
Phosphatidylinositol 4-kinase beta (Homo sapiens), sequence (Q9UBF8 2-816 limits assumed): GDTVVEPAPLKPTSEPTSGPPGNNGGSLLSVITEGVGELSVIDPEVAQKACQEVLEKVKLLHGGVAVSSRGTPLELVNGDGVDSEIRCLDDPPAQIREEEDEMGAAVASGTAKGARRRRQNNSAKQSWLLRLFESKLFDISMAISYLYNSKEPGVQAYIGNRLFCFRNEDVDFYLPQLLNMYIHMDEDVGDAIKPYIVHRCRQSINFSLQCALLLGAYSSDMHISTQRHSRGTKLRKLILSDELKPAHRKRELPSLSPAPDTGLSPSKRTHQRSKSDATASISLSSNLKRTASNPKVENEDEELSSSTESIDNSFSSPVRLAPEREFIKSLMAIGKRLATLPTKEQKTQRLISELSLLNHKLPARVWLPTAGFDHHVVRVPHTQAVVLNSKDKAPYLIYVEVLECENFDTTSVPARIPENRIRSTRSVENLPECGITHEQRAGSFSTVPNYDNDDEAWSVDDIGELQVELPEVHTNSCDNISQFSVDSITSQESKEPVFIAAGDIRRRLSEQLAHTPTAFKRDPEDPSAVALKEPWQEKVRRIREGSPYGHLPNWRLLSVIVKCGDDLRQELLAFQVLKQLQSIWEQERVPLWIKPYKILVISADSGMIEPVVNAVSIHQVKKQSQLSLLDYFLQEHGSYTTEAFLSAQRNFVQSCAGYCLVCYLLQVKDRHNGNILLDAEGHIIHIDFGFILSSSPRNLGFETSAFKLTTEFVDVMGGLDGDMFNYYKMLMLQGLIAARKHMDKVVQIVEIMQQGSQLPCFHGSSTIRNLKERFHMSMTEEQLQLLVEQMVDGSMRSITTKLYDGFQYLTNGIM
SRSF protein kinase 1 (Homo sapiens), sequence (Q96SB4 whole entry): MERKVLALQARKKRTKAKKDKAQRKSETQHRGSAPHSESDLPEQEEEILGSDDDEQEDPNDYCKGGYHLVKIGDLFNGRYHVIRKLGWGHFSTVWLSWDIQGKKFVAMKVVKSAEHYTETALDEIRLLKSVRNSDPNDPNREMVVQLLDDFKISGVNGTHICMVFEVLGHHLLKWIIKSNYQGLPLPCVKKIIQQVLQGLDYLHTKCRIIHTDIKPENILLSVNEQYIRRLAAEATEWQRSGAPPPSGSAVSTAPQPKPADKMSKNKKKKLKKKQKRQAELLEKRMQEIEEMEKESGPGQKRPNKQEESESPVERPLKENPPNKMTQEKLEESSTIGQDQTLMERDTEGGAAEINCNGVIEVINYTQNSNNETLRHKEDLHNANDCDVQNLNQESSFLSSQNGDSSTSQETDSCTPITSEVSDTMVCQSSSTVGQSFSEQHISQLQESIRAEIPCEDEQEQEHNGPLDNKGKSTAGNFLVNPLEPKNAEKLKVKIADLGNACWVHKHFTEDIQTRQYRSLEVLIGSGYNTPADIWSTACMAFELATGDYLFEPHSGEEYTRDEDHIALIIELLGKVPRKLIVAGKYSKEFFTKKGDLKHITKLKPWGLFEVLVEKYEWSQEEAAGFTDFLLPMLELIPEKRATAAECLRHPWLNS
Sphingosine kinase 1 (Homo sapiens), sequence (Q9NYA1 whole entry): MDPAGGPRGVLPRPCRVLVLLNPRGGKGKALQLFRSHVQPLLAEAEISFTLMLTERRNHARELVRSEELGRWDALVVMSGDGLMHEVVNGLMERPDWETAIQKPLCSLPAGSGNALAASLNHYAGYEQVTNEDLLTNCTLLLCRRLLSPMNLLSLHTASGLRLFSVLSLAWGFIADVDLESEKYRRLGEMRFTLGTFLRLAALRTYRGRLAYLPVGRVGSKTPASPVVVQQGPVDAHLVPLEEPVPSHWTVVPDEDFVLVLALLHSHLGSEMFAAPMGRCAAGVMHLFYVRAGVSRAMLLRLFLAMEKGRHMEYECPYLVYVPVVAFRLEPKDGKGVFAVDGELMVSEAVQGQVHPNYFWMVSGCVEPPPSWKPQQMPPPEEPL
Phosphatidylinositol 4,5-bisphosphate 3-kinase catalytic subunit alpha isoform (Homo sapiens), sequence (P42336 whole entry, canonical isoform): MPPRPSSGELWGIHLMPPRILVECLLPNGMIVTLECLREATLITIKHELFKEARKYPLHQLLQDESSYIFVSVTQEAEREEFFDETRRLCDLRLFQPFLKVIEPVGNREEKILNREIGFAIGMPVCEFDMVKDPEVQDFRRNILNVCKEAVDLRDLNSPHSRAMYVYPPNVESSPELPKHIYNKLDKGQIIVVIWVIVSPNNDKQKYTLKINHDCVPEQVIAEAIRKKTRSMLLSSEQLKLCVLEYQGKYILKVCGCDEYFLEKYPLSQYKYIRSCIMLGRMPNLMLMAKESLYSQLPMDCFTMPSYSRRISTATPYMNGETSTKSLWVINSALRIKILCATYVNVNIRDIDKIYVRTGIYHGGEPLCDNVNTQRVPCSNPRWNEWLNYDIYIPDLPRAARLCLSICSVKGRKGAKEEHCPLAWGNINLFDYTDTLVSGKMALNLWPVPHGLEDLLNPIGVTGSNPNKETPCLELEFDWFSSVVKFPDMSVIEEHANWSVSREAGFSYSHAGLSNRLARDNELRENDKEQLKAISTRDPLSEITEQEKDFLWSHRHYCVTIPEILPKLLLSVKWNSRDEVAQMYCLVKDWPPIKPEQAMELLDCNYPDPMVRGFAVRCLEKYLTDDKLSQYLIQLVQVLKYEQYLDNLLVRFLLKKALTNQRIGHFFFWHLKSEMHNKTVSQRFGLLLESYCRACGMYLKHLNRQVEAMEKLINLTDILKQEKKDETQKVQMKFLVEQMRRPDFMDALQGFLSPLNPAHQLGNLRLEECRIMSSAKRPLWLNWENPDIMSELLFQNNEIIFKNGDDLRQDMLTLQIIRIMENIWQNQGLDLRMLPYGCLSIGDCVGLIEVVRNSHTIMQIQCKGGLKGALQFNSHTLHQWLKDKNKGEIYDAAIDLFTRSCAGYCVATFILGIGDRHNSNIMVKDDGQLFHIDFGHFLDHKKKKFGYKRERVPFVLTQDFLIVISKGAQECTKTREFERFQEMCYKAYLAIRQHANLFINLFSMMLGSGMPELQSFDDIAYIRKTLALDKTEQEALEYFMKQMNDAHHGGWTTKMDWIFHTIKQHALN

For `Cc1ccc(NC(=O)CC2CC2)cc1-c1ccc(C(=O)NCC2CC2)cc1`, the inhibition is 2.02% in [1]; -0.1% in [2]; 1.32% in assay [3]; 2.05% in [4]; 3.63% in assay [5]; 0.9% in assay [6]. Besides, the inhibition is 1.78% in assay [7]; -3.28% in [8]; -2.41% in assay [9]; -0.38% in [10]; -1.09% in assay [11]; 0.51% in assay [12]. The inhibition is -0.13% in [13]; 4.55% in [14]; 8.23% in [15]; 0.25% in [16]; 1.31% in assay [17]; 3.09% in assay [18]. Further, the inhibition in assay [19] worked out at 3.67%; in assay [20], 4.09%.

Consider `COc1cc2ncn(-c3cc(OCc4ccccc4S(C)(=O)=O)c(C#N)s3)c2cc1OC`, for which the inhibition in [1] is 2.63%; in assay [2] it was -1.91%; in assay [3], -1.66%; in assay [4], 3.16%; in assay [5], 3.95%; in assay [6], 2.67%. Moreover, the inhibition in assay [7] was 3.41%; in assay [8], -5.13%; in assay [9], -1.46%; in assay [10], 0.08%; in assay [11] it was -0.15%; in assay [12], 0.46%. Also, the inhibition in assay [13] was -2.2%; in [14], 2.39%; in assay [15], 5%; in assay [16], 6.91%; in [17] it was 5.75%; in assay [18], 3.44%. The inhibition came to 1.17% in assay [19] and 42.5% in [20].

As for `COc1cc2ncnc(Nc3ccc(C)c(O)c3)c2cc1OC`, the inhibition was 4.08% in assay [1]; -1.2% in assay [2]; -0.28% in assay [3]; 4.07% in [4]; 7.27% in [5]; 1.27% in assay [6]. The inhibition in assay [7] is 4.88%; in assay [8], -1.03%; in assay [9], -0.17%; in [10], 4.48%; in assay [11] it was -3.1%; in assay [12] it was -0.83%. The inhibition in [13] was determined as 0.12%; in assay [14], 2.65%; in assay [15], 6.37%; in assay [16], 7.19%; in assay [17], 11.6%; in [18], 6.42%. Also, the results for the inhibition in assay [19] and in [20] were 6.01% and 5.22%, respectively.

In the case of `O=S(=O)(CCOCc1ccc(-c2ccc3ncnc(Nc4ccc(OCc5cccc(F)c5)c(Cl)c4)c3c2)o1)c1ccccc1`, the inhibition was 4.2% in assay [1]; -2.76% in assay [2]; -1.54% in assay [3]; 1.05% in [4]; 12.9% in assay [5]; 0.99% in assay [6]. In addition, the inhibition in assay [7] was determined as 10.1%; in [8] it was 0.56%; in [9], 0.4%; in assay [10], 1.08%; in [11], 1.2%; in assay [12], 0.14%. Further, the inhibition in [13] is 14.2%; in assay [14] it was 1.35%; in assay [15] it was 4.52%; in assay [16], 1.54%; in [17] it was 4.26%; in assay [18], -0.1%. The inhibition in [19] came to 0.7%; in assay [20] it was 1.59%.
